Results filed as inconclusive are left out. Values without a mark were called inactive. Calls come from the whole dose curve; as a rule, active = well fitted inhibition curve with a large enough effect; inconclusive = small, poorly fitted or top-dose-only effect; inactive = no such curve, though single readings can be large or run the other way.
biological target: Retinaldehyde dehydrogenase 3 (Homo sapiens) (UniProt P47895); test: qHTS for Inhibitors of the Aldehyde Dehydrogenase Family (ALDH1A3) Validation screen (AID 2061312); conditions: ALDH1A3 enzyme inhibition qHTS validation, fluorescence; series mostly up to 42.4 µM; activity change, negative = inhibition: at the top concentration; note: nearly all actives have a fitted effect of over 45% in size
% is set by controls: 0 for no effect and ±100 for the full control effect.

Q: With `CC(N)c1cccc(Cl)c1Cl` (centres undefined) as the molecule, how does the “activity change, negative = inhibition” value read?
A: -9.94%

Q: For `COC(=O)N1CCN(C(=O)Cc2ccc(Cl)c(Cl)c2)C(CN2CCCC2)C1` (centres undefined), which “activity change, negative = inhibition” value is on record?
A: -16.5%

Q: For `CCCN(CCC)[C@@H]1CCc2ccc(O)cc2C1`, which “activity change, negative = inhibition” value is on record?
A: 13.4%

Q: Which “activity change, negative = inhibition” value does the source give for `NCCCP(=O)(O)O` here?
A: -1.21%

Q: With `c1ccc(C2(c3ccccc3)CC2C2=NCCN2)cc1` (centres undefined) as the molecule, how does the “activity change, negative = inhibition” value read?
A: 8.18%

Q: For `COc1ccc2[nH]c3c(c2c1)CCNC3`, which “activity change, negative = inhibition” value is on record?
A: 20.9%

Q: Which “activity change, negative = inhibition” value does the source give for `O=C1CCCN1CC#CCN1CCCC1` here?
A: 4.05%

Q: `c1ccc2c(c1)OCC(C1=NCCN1)O2` (centres undefined) was tested. Which “activity change, negative = inhibition” value did it give?
A: 1.02%

Q: `C#CCOC(=O)C1=CCCN(C)C1` was tested. Which “activity change, negative = inhibition” value did it give?
A: -22.8%

Q: `CC12NC(Cc3ccccc31)c1ccccc12` (centres undefined) was tested. Which “activity change, negative = inhibition” value did it give?
A: -4.09%

Q: `C[C@H](N)Cc1cccc(C(F)(F)F)c1` was tested. Which “activity change, negative = inhibition” value did it give?
A: -21.2%

Q: With `NC(CCP(=O)(O)O)C(=O)O` (centres undefined) as the molecule, how does the “activity change, negative = inhibition” value read?
A: -9.7%

Q: For `CN(C(=O)Cc1ccc(Cl)c(Cl)c1)C(CN1CCCC1)c1cccc(OCC(=O)O)c1` (centres undefined), which “activity change, negative = inhibition” value is on record?
A: -15.2%

Q: How did the “activity change, negative = inhibition” value turn out when `CC(=O)[C@H]1CC[C@H]2[C@@H]3CC[C@H]4C[C@](C)(O)CC[C@]4(C)[C@H]3CC[C@]12C` was run?
A: -1.3%

Q: `C[C@]12N[C@H](Cc3ccccc31)c1ccccc12` was tested. Which “activity change, negative = inhibition” value did it give?
A: 17.7%

Q: Which “activity change, negative = inhibition” value does the source give for `Nc1ccc(CCN2CCN(c3cccc(C(F)(F)F)c3)CC2)cc1` here?
A: 3.27%

Q: How did the “activity change, negative = inhibition” value turn out when `CN1CCc2cccc(Cl)c2CC1` was run?
A: -1.67%

Q: Which “activity change, negative = inhibition” value does the source give for `CC(=O)OCC1=C(C(=O)O)N2C(=O)[C@@H](NC(=O)CCC[C@@H](N)C(=O)O)[C@H]2SC1` here?
A: -13.7%

Q: `C[C@H]1C2Cc3ccc(O)cc3[C@@]1(C)CCN2CC1CC1` was tested. Which “activity change, negative = inhibition” value did it give?
A: 5.38%

Q: How did the “activity change, negative = inhibition” value turn out when `COc1ccc2c(c1)C13CCCCC1C(C2)N(C)CC3` (centres undefined) was run?
A: 9.55%

Q: Which “activity change, negative = inhibition” value does the source give for `C[N+]1(C)CCc2cc3c(cc2[C@H]1[C@@H]1OC(=O)c2c1ccc1c2OCO1)OCO3` here?
A: 9.53%

Q: For `C[C@H](N)CN1CCc2ccc(Br)cc21`, which “activity change, negative = inhibition” value is on record?
A: 28.7%

Q: Which “activity change, negative = inhibition” value does the source give for `CCCN(CCC)CCc1ccc(O)c(O)c1` here?
A: -18.9%

Q: Which “activity change, negative = inhibition” value does the source give for `O=C(CCCN1CCC2(CC1)C(=O)NCN2c1ccccc1)c1ccc(F)cc1` here?
A: 19.9%

Q: With `NC1CC1c1ccccc1` (centres undefined) as the molecule, how does the “activity change, negative = inhibition” value read?
A: -22%

Q: How did the “activity change, negative = inhibition” value turn out when `Cc1sc2ccccc2c1CC1=NCCN1` was run?
A: 3.55%

Q: Which “activity change, negative = inhibition” value does the source give for `NC(=NCCC[C@H](N)C(=O)O)N[N+](=O)[O-]` here?
A: -9.13%

Q: How did the “activity change, negative = inhibition” value turn out when `c1ccc2sc(C3(N4CCCCC4)CCCCC3)cc2c1` was run?
A: -21.4%

Q: With `C[C@@H](N)Cc1cnc[nH]1` as the molecule, how does the “activity change, negative = inhibition” value read?
A: -30.7%

Q: For `O=C(O)[C@@H]1CCN1`, which “activity change, negative = inhibition” value is on record?
A: -4.96%

Q: How did the “activity change, negative = inhibition” value turn out when `NCCc1ccc(O)cc1` was run?
A: 21.1%

Q: With `CCNC(=O)[C@H]1O[C@@H](n2cnc3c(N)ncnc32)[C@H](O)[C@@H]1O` as the molecule, how does the “activity change, negative = inhibition” value read?
A: 4.59%

Q: `O=C1NCN(c2ccccc2)C12CCN(CC1COc3ccccc3O1)CC2` (centres undefined) was tested. Which “activity change, negative = inhibition” value did it give?
A: 14.8%

Q: With `Cc1[nH]c2ccc(O)cc2c1CCN` as the molecule, how does the “activity change, negative = inhibition” value read?
A: -19.7%

Q: Which “activity change, negative = inhibition” value does the source give for `NCC(O)c1ccc(O)cc1` (centres undefined) here?
A: 3.07%

Q: `C=CCN1C[C@@H](C)N([C@H](c2ccc(C(=O)N(CC)CC)cc2)c2cccc(OC)c2)C[C@@H]1C` was tested. Which “activity change, negative = inhibition” value did it give?
A: -6.91%

Q: With `c1ccc(C2CC2)c(OCC2=NCCN2)c1` as the molecule, how does the “activity change, negative = inhibition” value read?
A: 9.29%

Q: Which “activity change, negative = inhibition” value does the source give for `Clc1cc(I)cc(Cl)c1NC1=NCCN1` here?
A: -19.5%

Q: Which “activity change, negative = inhibition” value does the source give for `NC(=O)CN1CC(O)CC1=O` (centres undefined) here?
A: -1.29%

— PubChem BioAssay (NCATS)
